# Test results from the supplement of paper PMC10849652.
# About 7,900 targets were measured; listed, in parts, are those with a hit and a random draw of the rest. About 0.6% of all pairs of compound and target were hits. Unmarked numbers belong to inactive results.
# Tests used:
# Assay in all cases: log2 fold change, soluble protein after heating vs DMSO (PISA); higher = thermal stabilisation; K562 cells, 10 uM, 30 min; active = over 0.2 and 3.5 SD of the protein, either way, in both replicates (recomputed)
# [1] = compound: CC1=C(C=C(C=C1)NC(=O)C2=CC(=CC=C2)C(C)(C)C#N)NC3=CC4=C(C=C3)N=CN(C4=O)C
# In short: (§1)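 K562 cells at 2×10^6 cells/mL were treated with 10 μM compound for 30 min. Aliquots were heated for 3 min across 48°C-58°C, pooled, and extracted in PBS with 0.5% NP-40 at 4°C; soluble protein was the supernatant after 21,000xg for 90 min. Soluble protein was quantified by TMTpro 16plex LC-MS/MS with channel sums equalised, and reported as log2 fold change in thermal stability against DMSO controls, with values from duplicates.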
# [2] = compound: CC1=C(C=C(C=C1)NC(=O)C2=CC(=CC=C2)N(C)C)NC(=O)C3=CC=C(C=C3)O
# In short: as §1
# [3] = compound: CC1=CC=C(C=C1)SC2=C3C=C(SC3=CN=C2)C(=O)N
# In short: as §1
# [4] = compound: CC1=NC(=CC=C1)C2=C(N=C(N2)C(C)(C)C)C3=CC4=NC=CN=C4C=C3
# In short: as §1
# Nexturastat A = compound: CCCCN(Cc1ccc(C(=O)NO)cc1)C(=O)Nc1ccccc1 [Nexturastat A]
# In short: as §1
# vemurafenib = compound: CCCS(=O)(=O)Nc1ccc(F)c(C(=O)c2c[nH]c3ncc(-c4ccc(Cl)cc4)cc23)c1F [vemurafenib]
# In short: as §1
# [5] = compound: CCCS(=O)(=O)Nc1ccc(F)c(C(=O)c2c[nH]c3ncc(Cl)cc23)c1F
# In short: as §1
# [6] = compound: CCCc1cc(C)[nH]c(=O)c1CNC(=O)c1cc(-c2ccnc(N3CCN(C)CC3)c2)cc2c1cnn2C(C)C
# In short: as §1
# givinostat = compound: CCN(CC)Cc1ccc2cc(COC(=O)Nc3ccc(C(=O)NO)cc3)ccc2c1 [givinostat]
# In short: as §1
# barasertib = compound: CCN(CCCOc1ccc2c(Nc3cc(CC(=O)Nc4cccc(F)c4)[nH]n3)ncnc2c1)CCOP(=O)(O)O [barasertib]
# In short: as §1
# UniProt Q8TBN0, sequence (Q8TBN0 whole entry, looked up): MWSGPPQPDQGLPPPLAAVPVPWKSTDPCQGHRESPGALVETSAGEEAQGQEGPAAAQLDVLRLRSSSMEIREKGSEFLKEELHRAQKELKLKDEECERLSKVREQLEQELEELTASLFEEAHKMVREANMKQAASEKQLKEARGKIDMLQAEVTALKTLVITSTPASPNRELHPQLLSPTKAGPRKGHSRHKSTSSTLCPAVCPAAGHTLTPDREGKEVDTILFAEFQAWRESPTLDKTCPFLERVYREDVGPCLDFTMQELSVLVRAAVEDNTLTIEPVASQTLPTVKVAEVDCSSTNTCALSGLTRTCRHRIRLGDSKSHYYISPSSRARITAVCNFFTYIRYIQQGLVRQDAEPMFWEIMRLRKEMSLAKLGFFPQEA
# UniProt Q15436, sequence (Q15436 whole entry, looked up): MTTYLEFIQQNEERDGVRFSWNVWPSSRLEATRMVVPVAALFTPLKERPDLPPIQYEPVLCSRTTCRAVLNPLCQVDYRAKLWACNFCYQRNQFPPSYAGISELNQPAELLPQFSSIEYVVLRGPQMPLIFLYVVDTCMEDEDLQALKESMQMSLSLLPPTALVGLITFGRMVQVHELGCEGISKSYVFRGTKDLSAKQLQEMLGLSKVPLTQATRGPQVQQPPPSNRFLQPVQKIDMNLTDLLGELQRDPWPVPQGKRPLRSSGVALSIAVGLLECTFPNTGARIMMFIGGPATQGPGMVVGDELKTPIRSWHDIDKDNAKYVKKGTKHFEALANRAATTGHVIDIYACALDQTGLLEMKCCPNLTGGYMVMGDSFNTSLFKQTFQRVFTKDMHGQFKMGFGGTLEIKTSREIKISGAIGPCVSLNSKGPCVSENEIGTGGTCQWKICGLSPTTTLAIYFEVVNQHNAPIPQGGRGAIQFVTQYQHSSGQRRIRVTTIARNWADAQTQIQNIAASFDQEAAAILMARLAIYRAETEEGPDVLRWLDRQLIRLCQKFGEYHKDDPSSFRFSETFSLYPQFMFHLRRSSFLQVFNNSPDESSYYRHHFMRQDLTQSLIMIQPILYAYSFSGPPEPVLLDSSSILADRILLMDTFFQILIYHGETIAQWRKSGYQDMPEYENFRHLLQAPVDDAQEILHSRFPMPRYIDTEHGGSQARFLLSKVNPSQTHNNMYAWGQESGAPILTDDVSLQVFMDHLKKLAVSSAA
# UniProt Q9P2N5, sequence (Q9P2N5 whole entry, looked up): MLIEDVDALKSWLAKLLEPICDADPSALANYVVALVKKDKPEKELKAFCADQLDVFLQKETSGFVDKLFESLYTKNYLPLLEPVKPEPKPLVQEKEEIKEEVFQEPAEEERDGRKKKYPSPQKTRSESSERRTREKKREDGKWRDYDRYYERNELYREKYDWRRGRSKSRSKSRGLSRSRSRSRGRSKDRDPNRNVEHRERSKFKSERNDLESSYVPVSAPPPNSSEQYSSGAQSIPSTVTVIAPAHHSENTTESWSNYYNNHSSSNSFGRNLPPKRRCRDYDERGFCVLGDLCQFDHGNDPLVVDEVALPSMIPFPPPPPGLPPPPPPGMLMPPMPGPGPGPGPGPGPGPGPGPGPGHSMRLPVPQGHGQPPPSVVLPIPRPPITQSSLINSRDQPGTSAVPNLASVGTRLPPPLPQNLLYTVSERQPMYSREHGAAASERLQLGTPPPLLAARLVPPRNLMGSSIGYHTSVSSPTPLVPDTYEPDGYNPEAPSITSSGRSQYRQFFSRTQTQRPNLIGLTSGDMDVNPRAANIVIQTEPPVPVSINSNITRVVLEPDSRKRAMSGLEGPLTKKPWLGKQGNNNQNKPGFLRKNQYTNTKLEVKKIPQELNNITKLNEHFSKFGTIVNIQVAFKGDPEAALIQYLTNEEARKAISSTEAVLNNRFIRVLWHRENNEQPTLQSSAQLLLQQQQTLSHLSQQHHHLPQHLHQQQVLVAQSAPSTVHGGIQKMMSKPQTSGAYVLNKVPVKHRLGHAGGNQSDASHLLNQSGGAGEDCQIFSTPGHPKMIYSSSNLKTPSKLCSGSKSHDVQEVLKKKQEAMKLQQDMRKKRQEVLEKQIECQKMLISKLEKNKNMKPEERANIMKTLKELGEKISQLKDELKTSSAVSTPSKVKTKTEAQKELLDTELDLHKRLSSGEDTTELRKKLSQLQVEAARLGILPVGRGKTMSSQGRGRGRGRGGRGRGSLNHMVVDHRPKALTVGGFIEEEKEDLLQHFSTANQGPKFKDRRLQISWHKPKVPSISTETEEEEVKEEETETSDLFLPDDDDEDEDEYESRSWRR
# UniProt P52306, sequence (P52306 whole entry, looked up): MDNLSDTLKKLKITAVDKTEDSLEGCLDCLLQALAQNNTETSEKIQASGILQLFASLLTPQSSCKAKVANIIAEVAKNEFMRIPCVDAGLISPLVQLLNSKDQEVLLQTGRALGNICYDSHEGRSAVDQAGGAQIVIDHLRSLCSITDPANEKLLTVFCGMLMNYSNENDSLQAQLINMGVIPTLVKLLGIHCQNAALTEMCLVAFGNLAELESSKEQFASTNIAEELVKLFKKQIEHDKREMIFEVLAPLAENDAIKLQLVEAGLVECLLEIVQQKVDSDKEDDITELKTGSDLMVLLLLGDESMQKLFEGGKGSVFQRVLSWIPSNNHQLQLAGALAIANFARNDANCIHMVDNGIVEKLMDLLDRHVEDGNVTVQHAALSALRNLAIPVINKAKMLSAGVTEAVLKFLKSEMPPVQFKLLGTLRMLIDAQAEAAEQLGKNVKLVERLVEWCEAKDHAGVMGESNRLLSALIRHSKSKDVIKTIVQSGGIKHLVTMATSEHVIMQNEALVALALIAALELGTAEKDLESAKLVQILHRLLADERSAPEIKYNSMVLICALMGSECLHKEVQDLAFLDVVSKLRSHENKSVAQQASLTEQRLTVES
# UniProt P41440, sequence (P41440 whole entry, looked up): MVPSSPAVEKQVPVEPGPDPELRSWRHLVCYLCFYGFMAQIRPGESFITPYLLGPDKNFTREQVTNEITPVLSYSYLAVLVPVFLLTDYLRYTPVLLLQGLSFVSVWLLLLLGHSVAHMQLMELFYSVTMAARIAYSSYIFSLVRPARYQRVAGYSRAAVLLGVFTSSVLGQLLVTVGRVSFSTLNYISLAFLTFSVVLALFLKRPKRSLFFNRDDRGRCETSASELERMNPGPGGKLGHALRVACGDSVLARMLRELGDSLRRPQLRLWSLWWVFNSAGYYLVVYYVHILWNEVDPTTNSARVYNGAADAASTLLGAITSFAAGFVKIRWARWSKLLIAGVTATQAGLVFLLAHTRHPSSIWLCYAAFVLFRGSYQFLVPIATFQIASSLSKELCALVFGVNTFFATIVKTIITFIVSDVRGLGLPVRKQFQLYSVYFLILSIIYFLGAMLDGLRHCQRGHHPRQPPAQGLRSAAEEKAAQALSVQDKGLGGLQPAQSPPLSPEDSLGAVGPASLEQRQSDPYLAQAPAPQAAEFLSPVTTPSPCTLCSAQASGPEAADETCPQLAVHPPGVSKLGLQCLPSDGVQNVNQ
# UniProt Q86VR2, sequence (Q86VR2 whole entry, looked up): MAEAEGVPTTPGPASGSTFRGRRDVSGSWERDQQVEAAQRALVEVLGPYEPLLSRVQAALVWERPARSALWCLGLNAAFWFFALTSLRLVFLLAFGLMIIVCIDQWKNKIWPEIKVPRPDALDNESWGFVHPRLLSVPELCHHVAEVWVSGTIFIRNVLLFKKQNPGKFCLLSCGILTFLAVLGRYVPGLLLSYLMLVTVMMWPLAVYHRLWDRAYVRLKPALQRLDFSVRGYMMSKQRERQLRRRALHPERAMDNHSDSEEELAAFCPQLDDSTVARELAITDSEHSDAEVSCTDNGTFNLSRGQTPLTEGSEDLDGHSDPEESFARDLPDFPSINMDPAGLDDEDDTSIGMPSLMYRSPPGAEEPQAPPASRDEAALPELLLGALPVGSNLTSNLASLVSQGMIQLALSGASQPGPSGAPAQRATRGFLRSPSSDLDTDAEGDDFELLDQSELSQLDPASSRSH
# UniProt Q9NQG5, sequence (Q9NQG5 whole entry, looked up): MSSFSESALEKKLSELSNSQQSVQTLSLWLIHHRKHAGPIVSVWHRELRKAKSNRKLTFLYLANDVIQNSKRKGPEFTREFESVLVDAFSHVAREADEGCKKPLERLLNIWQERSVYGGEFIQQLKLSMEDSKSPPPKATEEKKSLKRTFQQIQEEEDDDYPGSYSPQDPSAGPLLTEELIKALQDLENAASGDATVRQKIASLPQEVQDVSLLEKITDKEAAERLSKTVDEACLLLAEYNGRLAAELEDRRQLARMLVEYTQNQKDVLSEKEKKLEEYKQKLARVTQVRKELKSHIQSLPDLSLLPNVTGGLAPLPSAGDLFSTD
# UniProt Q04206, sequence (Q04206 whole entry, looked up): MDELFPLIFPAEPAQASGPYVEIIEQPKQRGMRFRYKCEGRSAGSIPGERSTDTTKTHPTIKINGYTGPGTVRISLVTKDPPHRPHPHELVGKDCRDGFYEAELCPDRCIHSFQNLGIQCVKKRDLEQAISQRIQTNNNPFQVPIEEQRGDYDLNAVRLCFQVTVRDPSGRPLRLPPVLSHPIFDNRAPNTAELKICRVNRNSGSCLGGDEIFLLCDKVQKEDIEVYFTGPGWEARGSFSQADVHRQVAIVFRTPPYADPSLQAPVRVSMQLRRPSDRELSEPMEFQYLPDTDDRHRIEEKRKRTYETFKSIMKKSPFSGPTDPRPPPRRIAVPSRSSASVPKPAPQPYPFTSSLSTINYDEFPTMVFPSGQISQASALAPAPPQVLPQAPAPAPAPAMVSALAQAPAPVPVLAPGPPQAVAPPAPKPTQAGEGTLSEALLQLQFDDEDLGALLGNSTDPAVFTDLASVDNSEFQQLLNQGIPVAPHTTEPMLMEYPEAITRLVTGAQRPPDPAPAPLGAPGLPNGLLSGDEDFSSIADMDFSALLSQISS
# UniProt P11233, sequence (P11233 whole entry, looked up): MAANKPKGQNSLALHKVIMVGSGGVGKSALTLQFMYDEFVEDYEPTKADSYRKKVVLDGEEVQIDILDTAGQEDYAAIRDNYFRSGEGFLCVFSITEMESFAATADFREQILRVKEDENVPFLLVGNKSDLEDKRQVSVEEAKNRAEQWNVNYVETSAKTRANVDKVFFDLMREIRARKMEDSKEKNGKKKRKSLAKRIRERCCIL
Target,log2 fold change [1],log2 fold change [2],log2 fold change [3],log2 fold change [4],log2 fold change (Nexturastat A),log2 fold change (vemurafenib),log2 fold change [5],log2 fold change [6],log2 fold change (givinostat),log2 fold change (barasertib)
RAP1GDS1 isoform 5 (UniProt P52306),-0.04,-0.035,0.073,0.042,-0.023,-0.014,0.174,0.016,0.047,0.019
RBBP6 (UniProt Q7Z6E9),-0.108,0.119,0.03,0.127,-0.051,0.008,0.068,-0.023,0.043,-0.018
RCOR1 (UniProt Q9UKL0),-0.061,-0.089,0.037,0.021,0.054,0.016,0.029,-0.032,0.114,0.01
RPRD1B (UniProt Q9NQG5),0.007,-0.021,-0.029,0.101,-0.054,0.05,0.07,-0.057,-0.064,0.007
RSRC2 (UniProt Q7L4I2),-0.048,0.04,-0.058,0,0.015,0.007,0.003,-0.063,-0.013,0.01
SETD3 (UniProt Q86TU7),-0.008,0.029,-0.01,0.046,-0.024,0.035,-0.01,0.034,-0.037,0.026
RELA (UniProt Q04206),0.013,0,0.016,0.014,0.028,0.014,0.067,0.021,0.015,0.013
RUNX1 isoform 8 (UniProt Q01196),0.236,0.018,0.059,-0.045,-0.231,-0.026,0.046,0.088,0.076,-0.058
RETSAT (UniProt Q6NUM9),0.014,0.025,0.088,-0.037,-0.003,-0.03,-0.077,-0.091,0.31,0.009
RDH11 (UniProt Q8TC12),0.068,-0.054,0.019,-0.016,0.011,0.042,0.035,0.007,0.066,0.057
RBM17 (UniProt Q96I25),-0.004,-0.036,0.057,0.012,0.007,0.068,0.118,0.013,0.028,0.043
SEC23A (UniProt Q15436),0.005,-0.067,-0.027,-0.041,0.008,0.049,0.06,0.003,-0.025,0.027
RPS15 (UniProt P62841),-0.014,0.038,-0.146,0.005,0.285,-0.117,-0.175,0.1,-0.041,-0.125
RALY (UniProt Q9UKM9),0.091,-0.021,-0.05,0.105,0.358,-0.056,0.187,0.005,0.209,-0.138
RANBP2 (UniProt P49792),0.089,-0.07,-0.041,0.04,0.221,-0.086,0.03,-0.072,0.046,0.036
SLC19A1 (UniProt P41440),0.112,-0.054,-0.019,-0.023,-0.107,0.002,-0.031,-0.018,0.007,-0.011
SLC12A9 (UniProt Q9BXP2),-0.007,0.056,-0.04,0.005,-0.008,0.017,-0.012,-0.059,-0.014,0.083
SIK3 (UniProt H0Y4E8),0.017,0.18,-0.062,-0.066,–,-0.08,-0.076,-0.026,0.098,–
RIPK1 (UniProt Q13546),0.101,-0.043,-0.002,-0.178,0.109,0.054,0.135,0.092,0.094,0.085
RTN4IP1 (UniProt Q8WWV3),0.253,-0.033,0.294,0.119,-0.061,0.034,-0.041,-0.218,-0.081,0.031
RAB3IL1 (UniProt Q8TBN0),0.005,0.002,0.008,0.02,-0.124,0.018,0.062,-0.025,-0.024,0.015
SAMD4B (UniProt Q5PRF9),-0.501 (active),-0.02,0,-0.054,0.202,–,-0.132,–,0.201,0.157
RETREG3 (UniProt Q86VR2),-0.006,0.014,0.148,0.13,0.062,0.043,0.055,-0.044,-0.048,0.023
SERINC1 (UniProt Q9NRX5),0.044,-0.048,0.372,-0.021,0.053,-0.083,-0.018,-0.874 (active),0.05,0.002
RAB3IL1 (UniProt E9PK89),-0.069,-0.037,0,0.061,-0.111,-0.08,-0.053,–,0.278,-0.014
RBM27 (UniProt Q9P2N5),0.031,-0.008,0.01,-0.018,0.025,-0.008,0.09,0.041,0.013,0.009
RAC1 (UniProt P63000),0.14,-0.002,-0.055,0.241,-0.021,-0.046,-0.008,0.032,-0.059,-0.026
RALA (UniProt P11233),-0.007,-0.006,0.02,0.132,0.021,-0.031,0.05,0.019,-0.002,-0.001
RNF220 (UniProt Q5VTB9),-0.01,-0.086,0.008,0.047,0.008,-0.001,-0.001,-0.023,0.038,0.016
RUFY3 isoform 3 (UniProt Q7L099),-0.085,-0.068,0.016,0.038,–,-0.032,-0.011,-0.093,0.021,–
